Assay results from PubChem BioAssay.
For some of these results: Measured potencies and affinities stand elsewhere. Active and inactive are the calls of the source. Unless noted, how the calls were made is not given here.

Assays:
[1] = antimalarial activity against Dd2 strain (AID 2302;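 active means growth inhibition above 50% at the single 2 µM test dose, taken to imply half-maximal potency below 2 µM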;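 further: 0% = DMSO untreated growth and 100% = chloroquine plus artemisinin killed control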); conditions: P. falciparum Dd2 in RBCs, LDH growth readout, 72 h; at 2 µM; hits give high values
[2] = human hepatoma cell viability loss – ATP luminescence, cytotoxicity control for P. falciparum antimalarial project, primary screen (AID 2303;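 active means inhibition above 50%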;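 further: 0% = DMSO wells and 100% = digitonin-killed cells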); conditions: HepG2 viability, 24-48 h, at 10 µM, hits give high values
[3] = target: L-lactate dehydrogenase (Plasmodium falciparum (isolate CDC / Honduras)) (UniProt Q27743); assay: PfLDH activity inhibition – cell lysate, 3D7 strain, counter-screen for P. falciparum growth inhibition project (AID 2304);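 further: 0% = vehicle and 100% = reference inhibitor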; conditions: P. falciparum 3D7 crude extract, LDH APAD/NBT absorbance; at 2 µM; hits give high values
L-lactate dehydrogenase (Plasmodium falciparum (isolate CDC / Honduras)), sequence (Q27743 whole entry, looked up): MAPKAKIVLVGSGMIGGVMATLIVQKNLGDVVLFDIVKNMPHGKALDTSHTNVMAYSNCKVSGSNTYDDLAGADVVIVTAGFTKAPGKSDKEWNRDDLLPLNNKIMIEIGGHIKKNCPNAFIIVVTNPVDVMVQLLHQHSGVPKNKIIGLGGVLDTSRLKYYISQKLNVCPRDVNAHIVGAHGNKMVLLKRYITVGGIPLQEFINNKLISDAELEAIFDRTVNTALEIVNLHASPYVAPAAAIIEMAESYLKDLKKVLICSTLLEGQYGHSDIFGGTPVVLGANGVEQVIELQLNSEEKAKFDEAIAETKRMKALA

[4] = inhibition of 3D7 malaria parasite growth – strain 3D7 (AID 2306);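 further: 0% = DMSO wells and 100% = chloroquine plus artemisinin control wells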; conditions: P. falciparum 3D7 erythrocytic growth, LDH absorbance, 72 h; at 2 µM; hits give high values
[5] = target: Calcium-dependent protein kinase 1 (Plasmodium falciparum (isolate 3D7)) (UniProt P62344); assay: PfCDPK1 kinase inhibitors, biochemical, TCAMS library (AID 1159585; cut-off not given, nearly all actives have IC50 up to about 0.98 µM;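 further: inhibitors leave more ATP so luminescence rises with inhibition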); conditions: recombinant PfCDPK1, Kinase-Glo ATP depletion luminescence
Calcium-dependent protein kinase 1 (Plasmodium falciparum (isolate 3D7)), sequence (P62344 whole entry, looked up): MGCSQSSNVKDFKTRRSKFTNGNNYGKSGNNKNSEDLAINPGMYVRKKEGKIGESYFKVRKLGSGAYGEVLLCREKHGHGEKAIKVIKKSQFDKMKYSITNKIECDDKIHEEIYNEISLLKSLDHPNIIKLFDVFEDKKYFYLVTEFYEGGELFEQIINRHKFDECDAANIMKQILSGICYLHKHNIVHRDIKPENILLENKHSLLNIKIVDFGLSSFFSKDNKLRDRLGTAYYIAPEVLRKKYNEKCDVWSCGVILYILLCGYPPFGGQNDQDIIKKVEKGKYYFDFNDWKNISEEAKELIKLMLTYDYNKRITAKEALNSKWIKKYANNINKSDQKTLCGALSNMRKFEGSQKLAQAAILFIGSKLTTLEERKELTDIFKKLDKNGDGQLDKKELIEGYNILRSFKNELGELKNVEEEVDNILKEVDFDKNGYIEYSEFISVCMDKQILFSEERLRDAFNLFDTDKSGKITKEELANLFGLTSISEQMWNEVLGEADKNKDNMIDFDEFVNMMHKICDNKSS

[6] = target: Plasmodium falciparum protein kinase 6 (PK6, PF3D7_1337100) (UniProt Q8IDW1); assay: PfPK6 kinase inhibitors, biochemical, TCAMS library (AID 1159586); conditions: recombinant PfPK6, Kinase-Glo ATP depletion luminescence
Plasmodium falciparum protein kinase 6 (PK6, PF3D7_1337100), sequence (Q8IDW1 1-305): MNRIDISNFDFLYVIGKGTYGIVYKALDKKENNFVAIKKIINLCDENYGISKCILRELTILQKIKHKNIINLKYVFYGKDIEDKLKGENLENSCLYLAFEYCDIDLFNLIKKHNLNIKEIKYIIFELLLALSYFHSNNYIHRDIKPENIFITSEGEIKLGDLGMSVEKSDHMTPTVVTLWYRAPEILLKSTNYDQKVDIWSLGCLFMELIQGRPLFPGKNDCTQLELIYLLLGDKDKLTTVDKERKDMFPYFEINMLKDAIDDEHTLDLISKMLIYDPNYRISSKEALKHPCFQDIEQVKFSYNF

[7] = target: Protein kinase 7 (PK7), Plasmodium falciparum 3D7 (PF3D7_0213400) (UniProt Q7YTF7); assay: inhibition of Plasmodium PK7 catalytic activity – biochemical, TCAMS antimalarial set, Kinase-Glo luminescence (AID 1159587); conditions: recombinant PfPK7, Kinase-Glo ATP depletion luminescence
Protein kinase 7 (PK7), Plasmodium falciparum 3D7 (PF3D7_0213400), sequence (Q7YTF7 1-343): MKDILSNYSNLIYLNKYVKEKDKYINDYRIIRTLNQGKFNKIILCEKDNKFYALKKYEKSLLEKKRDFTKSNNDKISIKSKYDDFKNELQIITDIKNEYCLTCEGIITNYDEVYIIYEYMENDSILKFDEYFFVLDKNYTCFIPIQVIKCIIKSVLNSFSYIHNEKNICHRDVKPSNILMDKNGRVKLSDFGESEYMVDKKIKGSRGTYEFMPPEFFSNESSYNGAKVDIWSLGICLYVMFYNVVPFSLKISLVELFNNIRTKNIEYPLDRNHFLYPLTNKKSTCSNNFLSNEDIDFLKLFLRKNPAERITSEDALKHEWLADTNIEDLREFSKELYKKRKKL

[8] = target: Calcium-dependent protein kinase 4 (Plasmodium falciparum (isolate 3D7)) (UniProt Q8IBS5); assay: PfCDPK4 kinase inhibitors, biochemical, TCAMS library (AID 1159588; cut-off not given, nearly all actives have IC50 up to about 0.91 µM); conditions: recombinant PfCDPK4, Kinase-Glo ATP depletion luminescence
Calcium-dependent protein kinase 4 (Plasmodium falciparum (isolate 3D7)), sequence (Q8IBS5 whole entry, looked up): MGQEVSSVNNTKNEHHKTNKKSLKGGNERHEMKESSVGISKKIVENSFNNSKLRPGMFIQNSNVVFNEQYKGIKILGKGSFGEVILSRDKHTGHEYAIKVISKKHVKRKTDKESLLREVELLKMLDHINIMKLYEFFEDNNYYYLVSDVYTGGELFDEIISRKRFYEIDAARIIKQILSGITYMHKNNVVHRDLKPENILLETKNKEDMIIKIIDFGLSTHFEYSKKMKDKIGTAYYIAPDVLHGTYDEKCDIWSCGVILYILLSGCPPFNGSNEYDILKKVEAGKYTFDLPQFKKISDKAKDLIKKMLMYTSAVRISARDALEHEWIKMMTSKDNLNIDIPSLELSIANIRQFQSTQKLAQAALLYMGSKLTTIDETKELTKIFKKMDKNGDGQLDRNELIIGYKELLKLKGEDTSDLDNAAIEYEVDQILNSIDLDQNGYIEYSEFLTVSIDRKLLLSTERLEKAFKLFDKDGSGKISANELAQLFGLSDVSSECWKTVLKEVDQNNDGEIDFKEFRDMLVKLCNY

N#Cc1ccc(-c2ccc(C(=O)NCCCCN3CCC(c4cn(CCO)c5ccccc45)CC3)cc2)cc1
active: growth inhibition [4] 93%
inactive: growth inhibition [1] 43% | inhibition [2] 23% | inhibition [3] 4% | outcome [5] | outcome [6] | outcome [7] | outcome [8]

COc1ccccc1CNc1ccnc(N2CC(Oc3ccc(F)cc3)C2)n1
active: growth inhibition [1] 95% | growth inhibition [4] 97%
inactive: inhibition [2] 2% | inhibition [3] -4% | outcome [5] | outcome [6] | outcome [7] | outcome [8]

COC(=O)/C=C/c1ccc(CCC(C)NCC(O)c2cccc(Cl)c2)cc1 (stereo not given)
inactive: inhibition [2] 5% | inhibition [3] 4% | outcome [5] | outcome [6] | outcome [7] | outcome [8]
active: growth inhibition [1] 77% | growth inhibition [4] 94%

CC(C)(C)c1ccc(CN2CCC(NC(=O)c3ccc(-c4cccc(Cl)c4)s3)CC2)cc1
inactive: growth inhibition [1] 47% | inhibition [2] 36% | inhibition [3] 5% | outcome [5] | outcome [6] | outcome [7] | outcome [8]
active: growth inhibition [4] 99%

CCOc1ccc(Br)cc1/C=C/C(=O)Nc1ccc2c(c1)CCCN(C)C2
active: growth inhibition [4] 90%
inactive: growth inhibition [1] 17% | inhibition [2] 40% | inhibition [3] -1% | outcome [5] | outcome [6] | outcome [7] | outcome [8]

COc1ccc(CCN(C)CCCCNC(=O)c2ccc(NC(=O)c3ccc(Cl)cc3)cc2)c(OC)c1
inactive: growth inhibition [1] 0% | inhibition [2] 12% | inhibition [3] 4% | outcome [5] | outcome [6] | outcome [7] | outcome [8]
active: growth inhibition [4] 87%

N#CC1(c2ccccc2)CCN(c2nc(NCCCN3CCCC3=O)nc(N3CCCC4CCCCC43)n2)CC1 (stereo not given)
active: growth inhibition [1] 92% | growth inhibition [4] 95%
inactive: inhibition [2] -2% | inhibition [3] 3% | outcome [5] | outcome [6] | outcome [7] | outcome [8]

O=C(NCCc1cccc(F)c1)c1cc(Br)cc(N2CCN(c3ccncc3)CC2)c1
active: growth inhibition [1] 86% | growth inhibition [4] 100%
inactive: inhibition [2] 34% | inhibition [3] 0% | outcome [5] | outcome [6] | outcome [7] | outcome [8]

CC(=O)c1cccc(NC(=O)N2CCCN(CCCCCNC(=O)/C=C/c3ccc(Cl)c(Cl)c3)CC2)c1
inactive: growth inhibition [1] 0% | inhibition [2] 13% | inhibition [3] -5% | outcome [5] | outcome [6] | outcome [7] | outcome [8]
active: growth inhibition [4] 93%

CCCNCc1ccc(-c2ccc(CN(C(=O)c3nn(-c4ccccc4)nc3C)C3CCOCC3)cc2)nc1
inactive: growth inhibition [1] -6% | inhibition [2] 14% | inhibition [3] 4% | outcome [5] | outcome [6] | outcome [7] | outcome [8]
active: growth inhibition [4] 98%

Brc1ccc(C=NNc2nc3ccccc3[nH]2)cc1
inactive: inhibition [2] -3% | inhibition [3] 0% | outcome [5] | outcome [6] | outcome [7] | outcome [8]
active: growth inhibition [1] 90% | growth inhibition [4] 102%

CCOc1ccc2c(NN=Cc3ccc(F)cc3)cc(C)nc2c1
inactive: inhibition [2] 22% | inhibition [3] -3% | outcome [5] | outcome [6] | outcome [7] | outcome [8]
active: growth inhibition [1] 99% | growth inhibition [4] 101%

COc1ccc(Nc2nccc(N3CCC(NC(=O)c4cccc(NC(C)=O)c4)C3)n2)cc1 (stereo not given)
inactive: inhibition [2] -3% | inhibition [3] -5% | outcome [5] | outcome [6] | outcome [7] | outcome [8]
active: growth inhibition [1] 84% | growth inhibition [4] 92%

Cc1cccc2[nH]c(-c3ccc(-c4cccc(NC(=O)Nc5ccc6c(c5)OCO6)c4)cc3)nc12
active: growth inhibition [4] 100%
inactive: growth inhibition [1] 39% | inhibition [2] 28% | inhibition [3] -8% | outcome [5] | outcome [6] | outcome [7] | outcome [8]

CC(=O)Nc1cccc(/C=C/C(=O)N2CCC(N3CCCCC3)CC2)c1
inactive: growth inhibition [1] 0% | inhibition [2] 1% | inhibition [3] 1% | outcome [5] | outcome [6] | outcome [7] | outcome [8]
active: growth inhibition [4] 96%

CCCCCC(C)N=C(Nc1ccc(C#N)cc1O)Nc1cccc(Cl)c1Cl (stereo not given)
inactive: inhibition [2] 28% | inhibition [3] -5% | outcome [5] | outcome [6] | outcome [7] | outcome [8]
active: growth inhibition [1] 98% | growth inhibition [4] 100%

O=C(NCc1ccc(Cl)c(Cl)c1)c1cc(CNC2CCNCC2)ccc1O
inactive: growth inhibition [1] 2% | inhibition [2] 2% | inhibition [3] 4% | outcome [5] | outcome [6] | outcome [7] | outcome [8]
active: growth inhibition [4] 82%

Cc1cc(C2CCN(CCCCNC(=O)c3ccc(NC(=O)c4ccc(Cl)cc4)cc3)CC2)c(C)cc1OCc1ccccn1
inactive: inhibition [2] 18% | inhibition [3] 3% | outcome [5] | outcome [6] | outcome [7] | outcome [8]
active: growth inhibition [1] 65% | growth inhibition [4] 96%

O=C(Nc1ccc(NC2=NCCN2)cc1)c1ccc(C(=O)Nc2ccc(NC3=NCCN3)cc2)cc1
inactive: inhibition [2] 15% | inhibition [3] -8% | outcome [5] | outcome [6] | outcome [7] | outcome [8]
active: growth inhibition [1] 86% | growth inhibition [4] 91%

N#Cc1cccc(/C=C/C(=O)NC2CCC(CCN3CCc4ccc(-c5cnccn5)cc4CC3)CC2)c1 (stereo not given)
active: growth inhibition [4] 93%
inactive: growth inhibition [1] 47% | inhibition [2] 22% | inhibition [3] -1% | outcome [5] | outcome [6] | outcome [7] | outcome [8]
